Results from PubChem BioAssay (EPA / NIEHS).
A structure can be active in one record and inactive in another. Activity calls are given as the source filed them. Rule for the calls: active = hit-call score of the fitted dose curve at least 0.9, where 1 is the maximum; inactive = score below 0.9.

read-out: Interleukin-1 alpha (IL1a), IL1A (gene 3552); assay: BSK_BE3C_IL1a: BioMAP Diversity Plus: BE3C Assay for Interleukin-1 alpha (IL1a) Biomarker Activity (AID 2283016); details: primary human bronchial epithelial cells; actives raise or lower the signal
Protocol: BSK_BE3C is a cell-based, multiplexed-readout assay that uses bronchial epithelial cell, a human lung primary cell, with measurements taken at 24 hours after chemical dosing in a 96-well plate.BSK_BE3C_IL1a is an assay component measured in the BSK_BE3C assay. It measures IL-1a antibody related to regulation of gene expression using ELISA technology.Data from the assay component BSK_BE3C_IL1a was analyzed into 1 assay endpoint. This assay endpoint, BSK_BE3C_IL1a, was analyzed with bidirectional fitting relative to DMSO as the negative control and baseline of activity. Using a type of binding reporter, gain or loss-of-signal activity can be used to understand changes in the signaling as they relate to the gene IL1A. Furthermore, this assay endpoint can be referred to as a primary readout, because this assay has produced multiple assay endpoints where this one serves a signaling function. To generalize the intended target to other relatable targets, this assay endpoint is annotated to the cytokine intended target family, where the subfamily is interleukins.
The levels of cell surface (or secreted, indicated by the prefix "s") biomarker endpoints were measured by ELISA. Overt cytotoxicity to cells in confluent adherent cultures (all systems other than the BT system) was assessed by measuring total protein levels using sulforhodamine B (SRB) staining in parallel cultures at the time of biomarker measurements, indicated as SRB endpoints. For proliferation assays for adherent cell types, individual cell types are cultured at sub-confluence and relative cell numbers quantified by SRB staining at time points optimized for each system (48 h: 3C and CASM3C systems; 72 h: BT and HDF3CGF systems; 96 h: SAg system). SRB was performed by staining cells with 0.1% SRB after fixation with 10% TCA and reading wells at 560 nm.Viability and proliferation of PBMC (T cells) was quantified by Alamar Blue reduction for the SAg and BT systems. For PBMC viability (referred to as PBMC Cytotoxicity within the assay endpoint names), cells were plated (75,000/well in a 96-well plate) and then chemical samples added for 1 h before addition of activators, SEB and TSST-1 (20 ng/mL final concentration each). Cells were incubated for 90 h. Then, Alamar Blue (20 uL/well) (Invitrogen, Cat DAL1100) was added for 6 h, and the plates were read with a fluorescence microplate reader at 546/580 nm (excitation/emission). For PBMC proliferation, cells were plated and activated as above but incubated for only 16 h prior to addition of Alamar Blue. Plates were read after 6 h.

Row | Structure (SMILES) | AC50 | outcome
1 | C=C(C)C(=O)[O][Sn]([CH2]CCC)([CH2]CCC)[CH2]CCC | 0.148 µM (active) | 
2 | Nc1ncc([N+](=O)[O-])s1 |  | inactive
3 | COP(=S)(OC)Oc1c(Cl)cc(C)cc1Cl |  | inactive
4 | CCCCCCCCC(=O)NCc1ccc(O)c(OC)c1 |  | inactive
5 | CCOP(=S)(OCC)SCCS(=O)(=O)CC |  | inactive
6 | COP(=S)(OC)Oc1ccc(Sc2ccc(OP(=S)(OC)OC)cc2)cc1 | 7.5 µM (active) | 
7 | CN(C)N=O |  | inactive
8 | ClC(Cl)=C(Cl)C(Cl)=C(Cl)Cl | 36.7 µM (active) | 
9 | COC[C@H](C)N(C(=O)CCl)c1c(C)csc1C |  | inactive
10 | CC1(C)Cc2cccc(O)c2O1 |  | inactive
11 | C[C@]12CCC(=O)C[C@@H]1CC[C@@H]1[C@@H]2CC[C@]2(C)[C@@H](O)CC[C@@H]12 |  | inactive
12 | O=C(O)C(Cl)(Cl)Cl |  | inactive
13 | OCc1ccco1 |  | inactive
14 | ClCC(Cl)CCl |  | inactive
15 | CC(C)(c1ccccc1)c1ccc(O)c(C(C)(C)c2ccccc2)c1 | 28.5 µM (active) | 
16 | Oc1cccc2cccnc12 | 5.35 µM (active) | 
17 | C=CC(=O)OCCCCCC(C)C |  | inactive
18 | ClC1=C(Cl)[C@]2(Cl)[C@H]3[C@H]([C@H]4C=C[C@H]3C4)[C@@]1(Cl)C2(Cl)Cl |  | inactive
19 | O=C(O)CCC(F)(C(F)(F)F)C(F)(F)F |  | inactive
20 | C(=NC1CCCCC1)=NC1CCCCC1 | 20 µM (active) | 

Row | Structure (SMILES) | AC50 | outcome
21 | BrCCBr |  | inactive
22 | COP(=S)(OC)Oc1cc(Cl)c(Cl)cc1Cl |  | inactive
23 | CCSC(C)CC1CC(=O)C(C(CC)=NOC/C=C/Cl)=C(O)C1 (stereo not given) |  | inactive
24 | CCCCCCCCc1ccc(O)cc1 | 32.6 µM (active) | 
25 | CCOC(=O)/C=C(C)/C=C/C[C@@H](C)CCCC(C)C | 20 µM (active) | 
26 | O=C(Nc1ccc2[nH]ccc2c1)c1cc2cc(F)ccc2n1Cc1cccc(F)c1 | 10.3 µM (active) | 
27 | CC(C)(C)CC(C)(C)c1ccc(O)cc1 | 19.5 µM (active) | 
28 | CCNc1nc(NC(C)(C)C)nc(SC)n1 |  | inactive
29 | COC(=O)Cc1ccccc1 |  | inactive
30 | O=C1C2(Cl)C3(Cl)C4(Cl)C(Cl)(Cl)C5(Cl)C3(Cl)C1(Cl)C5(Cl)C24Cl (stereo not given) | 9.67 µM (active) | 
31 | CC(=O)[O][Hg][c]1ccccc1 | 2.57 µM (active) | 
32 | COc1cc(OC)nc(NC(=O)NS(=O)(=O)c2ncccc2C(=O)N(C)C)n1 |  | inactive
33 | COc1cc(-c2ccc(N)c(OC)c2)ccc1N | 5.28 µM (active) | inactive
34 | CC(C)(C)c1cc(O)ccc1O |  | inactive
35 | NC(=O)O |  | inactive
36 | CCCCC(CC)CO[N+](=O)[O-] (stereo not given) |  | inactive
37 | Nc1ccc(-c2ccc(N)c(Cl)c2)cc1Cl |  | inactive
38 | Oc1ccc(-c2ccccc2)cc1 |  | inactive
39 | Oc1c(I)cc(I)cc1I | 8.87 µM (active) | 
